According to PubChem BioAssay AID894 (National Center for Advancing Translational Sciences (NCATS), 2007):
The whole screen tested about 150,000 compounds, of which about 6,500 (4.3%) were called active. Another 12% or so got no clear call; they are omitted. Calls follow the shape of the dose curve; as a rule, active = well fitted inhibition curve with a large enough effect (not every such curve was filed as active); inconclusive = small, poorly fitted or top-dose-only effect, or another doubt; inactive = no such curve, though single readings can be large or run the other way. Only a selection was taken, and actives are over-represented in it overall.

Each compound was assayed against 15-hydroxyprostaglandin dehydrogenase [NAD(+)] (Homo sapiens) (UniProt P15428) (assay: qHTS Assay for Inhibitors of HPGD (15-Hydroxyprostaglandin Dehydrogenase)). Details: purified HPGD, NADH fluorescence kinetic, PGE2 substrate; activity change, negative = inhibition: stronger effect = lower value.
In short: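 20 nM HPGD preincubated 15 min at room temperature with compound in 50 mM Tris-HCl pH 8, 0.01% Tween 20. Started with 1 mM NAD+ and 30 uM prostaglandin E2; NADH fluorescence (360/450 nm) read 5 times over 30-s intervals, last minus first.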
% is scaled to controls: 0 for no effect and ±100 for the full control effect; potency is read from the fitted curve at half-maximal effect.

15-hydroxyprostaglandin dehydrogenase [NAD(+)] (Homo sapiens), sequence (P15428 whole entry, looked up): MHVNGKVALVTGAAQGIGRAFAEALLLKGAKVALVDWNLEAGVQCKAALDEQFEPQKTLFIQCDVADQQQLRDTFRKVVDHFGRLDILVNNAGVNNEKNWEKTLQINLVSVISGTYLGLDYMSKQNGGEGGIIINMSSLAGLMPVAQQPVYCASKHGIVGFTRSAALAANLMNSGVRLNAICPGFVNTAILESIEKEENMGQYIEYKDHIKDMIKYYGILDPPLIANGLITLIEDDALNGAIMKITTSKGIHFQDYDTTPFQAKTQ

Activity change, negative = inhibition, inactive:
O=c1cc(CSc2ccccn2)nc(N2CCN(c3ccccc3)CC2)[nH]1 -4.21%
Cc1nc(SCC(=O)c2ccccc2)c([N+](=O)[O-])[nH]1 -5.29%
O=C(c1cccc(S(=O)(=O)N2CCOCC2)c1)N1CCOCC1 -2.21%
Cc1nnc(SCC(=O)NCc2cccs2)[nH]c1=O -0.933%
C/C(=C/C(=O)N1CCN(C)CC1)C(=O)O 4.4%
NS(=O)(=O)c1ccc(CCNC(=O)Nc2ccc(Cl)cc2)cc1 -8.27%
CNC(=O)n1ccc(C(=O)N2CCCCC2)n1 -21.9%
CCn1c(SCC(=O)NCC2CCCO2)nc2cc(S(=O)(=O)N3CCCCC3)ccc21 (configuration not stated) -12.7%
O=C(N/N=C\c1ccc(Br)cc1)c1ccc(Cn2cccn2)o1 -5.99%
Cc1ccc(/C=C/C(=O)Nc2cc(S(=O)(=O)N3CCCCCC3)ccc2OCC(F)(F)F)o1 -24.4%
CC(=O)Nc1cccc(/C(C)=N/NC(=O)c2ccccc2Cl)c1 -5.88%
CN(C)S(=O)(=O)c1cccc(C(=O)Nc2cccnc2)c1 -13.1%
CC(NC(=S)Nc1ccccc1)C1COc2ccccc2O1 (configuration not stated) -1.93%
CCCc1cc(-c2n[nH]c(=S)n2CC)c2ccccc2n1 -28.5%
Cc1nc2ccccc2c(=O)n1CCCn1ccnc1 -6.43%
Cc1noc(/C=C/N(C)C)c1S(=O)(=O)N1CCCC(C(=O)NCc2ccco2)C1 (configuration not stated) -17.1%
CC(Sc1cccc[n+]1[O-])C(=O)Nc1cccc(S(=O)(=O)N2CCOCC2)c1 (configuration not stated) -20.6%
Cc1cc(=O)n2nc(N3CCCC(C(=O)NCCC4=CCCCC4)C3)sc2n1 (configuration not stated) -11.9%
Nc1nc(SCC(=O)NCCN2CCOCC2)nc2sc3c(c12)CCC3 -10.4%
CCOC(=O)c1c(C)[nH]c(C)c1C(=O)CSc1nc(N)cc(N)n1 -1%
COc1cc(OC)cc(-c2nc3nc(C)c(CCC(=O)NCc4ccco4)c(C)n3n2)c1 -10.9%
COC(=O)c1ccc(NC(=O)CSc2nnc(CNc3ccc(OC)cc3)n2C)cc1 -6.05%
COc1ccc(C(=O)Nc2ncc3c(n2)-c2ccccc2CC3)cc1 -20.4%
COc1ccc(/C=C(/NC(=O)c2ccc(C)cc2)c2nc3ccccc3[nH]2)cc1OC -24.1%
COc1ccc(N2CCN(Cc3cc(=O)oc4ccc5ccccc5c34)CC2)cc1 -9.86%
Cc1ccc(C(=O)NC2CCN(C(=O)N3CCOCC3)CC2)cc1 -4.3%
COc1cc(Cl)c(S(=O)(=O)n2cnc(C)c2)cc1Cl 0.989%

Potency, active:
CCn1c(=O)cc(SCC(=O)NCCC2=CCCCC2)c2ccccc21 7.08 µM
Cn1c(=NC(=O)CSCC(=O)N2CCCCC2)sc2ccccc21 22.4 µM
CCOC(=O)c1sc(=S)n(-c2cccc(OC)c2)c1N 28.2 µM
O=C(NCc1ccccn1)c1ccc2nc(-c3ccco3)c(-c3ccco3)nc2c1 14.1 µM
COC(=O)/C=C\C(=O)Nc1cccc([N+](=O)[O-])c1 3.16 µM
